Reference: PubChem BioAssay AID588456 (National Center for Advancing Translational Sciences (NCATS), 2011)
About 55 (0.01%) of roughly 390,000 compounds were called active. Calls follow the shape of the dose curve; as a rule, active = well fitted inhibition curve with a large enough effect; inconclusive = small, poorly fitted or top-dose-only effect; inactive = no such curve, though single readings can be large or run the other way. These entries were drawn from the full list.

target: Thioredoxin reductase 1, cytoplasmic (Rattus norvegicus) (UniProt O89049); assay: qHTS Assay for Substrates of Mammalian Selenoprotein Thioredoxin Reductase 1 (TrxR1): qHTS; details: purified TrxR1 substrate turnover, NADPH consumption readout; series mostly up to 114 µM; also: nearly all actives have a fitted effect of over 50% in size
Sequence (O89049 whole entry, looked up): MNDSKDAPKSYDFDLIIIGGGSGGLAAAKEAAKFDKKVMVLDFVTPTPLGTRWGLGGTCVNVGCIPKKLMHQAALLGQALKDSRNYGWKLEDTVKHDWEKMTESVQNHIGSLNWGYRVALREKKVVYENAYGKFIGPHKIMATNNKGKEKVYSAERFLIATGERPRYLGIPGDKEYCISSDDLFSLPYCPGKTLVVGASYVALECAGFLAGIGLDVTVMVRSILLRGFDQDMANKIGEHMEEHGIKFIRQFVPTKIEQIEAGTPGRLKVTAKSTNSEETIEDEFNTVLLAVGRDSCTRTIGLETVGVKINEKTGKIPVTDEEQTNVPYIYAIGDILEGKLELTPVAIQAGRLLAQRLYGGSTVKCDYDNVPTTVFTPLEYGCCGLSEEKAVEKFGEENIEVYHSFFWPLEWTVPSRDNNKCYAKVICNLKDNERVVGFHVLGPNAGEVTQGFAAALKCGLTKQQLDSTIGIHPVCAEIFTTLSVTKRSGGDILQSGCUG
Source text: The selenoprotein thioredoxin reductase (TrxR; EC 1.8.1.9) is a FAD containing homodimeric pyridine nucleotide-disulfide oxidoreductase with many cellular roles. Together with NADPH and its prime substrate thioredoxin (Trx), the enzyme forms the core of the Trx system. The mammalian Trx system exerts a wide spectrum of functions including redox regulation, antioxidant defense, regulation of transcription factors as well as support of cell growth and replication. Many of these functions involve the reduction of Trx, which may subsequently reduce a number of different substrates including ribonucleotide reductase, peroxiredoxins or NFkB. Mammalian TrxR itself also has a broad substrate specificity, reducing both protein and non-protein substrates, including low molecular weight compounds such as dehydroascorbate, lipoic acid, ubiquinone, and juglone. In addition, several drugs in clinical use for anticancer treatment are indeed known to target TrxR1.
This BioAssay is a validation of an NADPH fluorescence-based, dual-purpose qHTS rTrxR1 assay designed to find potential inhibitors and substrates of rTrxR1. For this particular BioAssay, actives are potential substrate. See related BioAssay for inhibition data deposition.
NIH Molecular Libraries Probe Production Network [MLPCN]
NIH Chemical Genomics Center [NCGC]
Assay Provider: Elias Arner, Karolinska Institute
Assay protocol: 2 uL of reagents (buffer in column 4 as negative control and 90 nM rTrxR1 in columns 1-3 and 5-48) were dispensed into Greiner black solid-bottom 1,536-well assay plates, followed by 1 uL of NADPH (400 uM final concentration) to each well. The plates were centrifuged at 1000 rpm for 15 seconds and subsequently incubated for 5 min at room temperature (~22 deg C) to allow for rTrxR1 reduction. Compounds (23 nL) were then transferred via Kalypsys pin tool equipped with 1536-pin array (10 nL slotted pins, V&P Scientific, San Diego, CA). In addition, a duplicate 2-fold serial dilution of the control compounds auranofin, a known gold-based TrxR1 inhibitor, and juglone (5-hydroxy-1,4-naphthoquinone), a natural TrxR1 substrate, were pin-transferred to columns 2 and 3, respectively. After incubation for 15 min at room temperature (~22 deg C), 1 uL of selenite (400 uM final concentration) were dispensed to each well. The plate was immediately transferred to a ViewLux high-throughput CCD imager (PerkinElmer), wherein kinetic measurements of NADPH fluorescence (Ex 340 nm, Em 450 nm) were acquired (8 minute kinetic read, see Table 1). Read 1 was utilized to assess the capacity of a compound to serve as an rTrxR1 substrate, i.e. a decrease in NADPH fluorescence compared to the no-compound background is an indication of a substrate behavior for that particular compound. For inhibitory activity of a compound, delta values, computed as the difference in fluorescence intensity between the first and last reads of an 8-minute time kinetic window, were used. All reagents were diluted in an assay buffer consisting of 50 mM Tris-HCl, pH 7.5, 2 mM EDTA, and 0.01% Tween-20.
Throughout the screen, reagent bottle and all liquid lines were made light-tight to minimize reagent degradation. All screening operations were performed on a fully integrated robotic system (Kalypsys, San Diego, CA) containing one RX-130 and two RX-90 anthropomorphic robotic arms (Staubli, Duncan, SC). Library plates were screened starting from the lowest and proceeding to the highest concentration, and a 'double-pinning' step of the highest concentration was required to access higher concentrations of compounds. Vehicle-only plates, with DMSO being pin-transferred to the columns 5-48, were inserted uniformly at the beginning and the end of each library in order to monitor and record any shifts in the background, which can be affected by reagent dispensers or loss in enzyme activity over time. […]
% is scaled to controls: 0 for no effect and ±100 for the full control effect.

Activity change, negative = substrate turnover, inactive:
Cc1ccc(-c2nc(=N)sn2Cc2ccccc2)cc1
C[N+]1(CC(=O)c2cccs2)CCOCC1
COc1ccccc1OCCNCC(O)COc1cccc2[nH]c3ccccc3c12 (configuration not stated)
CN(C)c1ccc(/C=c2\[nH]c(=O)/c(=C/c3ccc(N(C)C)cc3)[nH]c2=O)cc1
Cc1ccc(-n2nc(C)c(C(=O)O)c2-n2cccc2)cc1
OC(CBr)CN1CCCCC1 (configuration not stated)
O=C(O)/C(=C/c1c(C(=O)O)[nH]c2cc(Cl)cc(Cl)c12)c1ccccc1
Cc1ccc(-c2nnc(Nc3ccc(OCC(N)=O)cc3)c3ccccc23)cc1S(=O)(=O)NCC1CCCO1 (configuration not stated)
CCc1cccc(NC(=O)c2cnc(N3CCOCC3)c3ccccc23)c1
CCC(=O)N1CCc2cc(Br)cc(S(=O)(=O)NCc3ccc(Cl)cc3)c21
Cc1cc2oc(C(=O)N(Cc3ccc(Cl)cc3)Cc3ccco3)c(C)c2cc1Cl
O=C(C[n+]1ccncc1)c1ccc2c(c1)CCCC2
CNCCCOc1cc2nc(N3CCCN(C)CC3)nc(NC3CCN(C)CC3)c2cc1OC
C=CCNC(=O)c1ccc2nc(-c3ccco3)c(-c3ccco3)nc2c1
Clc1cccc[n+]1CCCC[n+]1ccccc1Cl
Cc1ccc(NC(=O)c2ccc3[nH]c(C)cc(=O)c3c2)c(C)c1
O=C(COC(=O)c1ccccc1OCCOc1ccccc1)Nc1cccc(Br)c1
O=C1CC(c2ccc(F)cc2F)c2cc3c(cc2N1)OCO3 (configuration not stated)
NS(=O)(=O)c1ccc(NC(=O)CSc2nnc3c(n2)[nH]c2ccccc23)cc1
COc1cc2[nH]c(C)c(CCN3CCN(c4ccccc4)CC3)c2cc1OC
COc1ccc(CCNC(=O)CCCn2c(=O)c3ccccc3n(Cc3ccc(C)cc3)c2=O)cc1OC
Cc1ccc(-c2cc(N)n(Cc3cccc(Cl)c3)n2)cc1
Oc1ccc(Cn2cc[nH]c2=S)cc1
OCC(O)C(O)C(O)C(O)C=Nc1ccc(/C=C/c2ccnc3ccccc23)cc1 (configuration not stated) 5.9% [at 0.0914 µM]
CC(C)CNc1ncnc2c1nnn2C
CCN1CCN(c2ccc(/C=C/c3ccnc4ccccc34)cc2)CC1
CCC(C(=O)Nc1cccc(-c2nc3cccnc3s2)c1C)c1ccccc1 (configuration not stated)
COC(=O)c1scc(-c2ccccc2)c1S(=O)(=O)Nc1ccccc1
C(=Nc1ccc(/C=C/c2ccnc3ccccc23)cc1)Nc1ccc(/C=C/c2ccnc3ccccc23)cc1
COc1cc2nc(N3CCCN(C)CC3)nc(NC3CC3)c2cc1OC
Cc1ccc(Cl)cc1NC(=O)NC1COc2ccccc2C1 (configuration not stated)
O=C(NCc1ccccc1)c1cccc(NC(=O)N2CCSc3ncccc32)c1
CC1(C)CC(=O)c2cc(C(=O)NCc3ccccc3)c(=O)[nH]c2C1
CCCCCCCNc1ccc(/C=C/c2ccnc3ccccc23)cc1
O=C(CC1Oc2ccc(Cl)cc2NC1=O)NCc1ccccc1 (configuration not stated)
CSc1cccc(NC(=O)CN2C(=O)CCc3cc(S(=O)(=O)N4CCCCC4)ccc32)c1
Cc1ccc(NC2=C(c3ccc(C(F)(F)F)cc3)C(=O)c3ccccc32)cc1F
CNC(=O)c1ccc(-c2nc(CN3CCc4ccccc43)c(C)o2)cc1
O=C(c1ccco1)N(Cc1cccs1)c1ccc(O)cc1
S=c1[nH]c(=S)c2n[nH]nc2[nH]1 -1.94% [at 0.0914 µM]
CC(C)(C)c1ccc(C(=O)C[N+]2(C)CCCc3ccccc32)cc1 (configuration not stated)
O=C(O)C1=C/C(=C/C=[N+]2c3cc(O)c(O[C@H]4OC(CO)[C@@H](O)[C@@H](O)[C@@H]4O)cc3C[C@@H]2C(=O)[O-])C[C@H](C(=O)O)N1 (some centres not stated)
CC1CC(C)CN(c2oc(-c3ccc(OCc4ccc(Cl)cc4)cc3)nc2C#N)C1 (configuration not stated) 6.36% [at 0.0914 µM]
c1ccc(Cn2nnc3c(N4CCCCC4)ncnc32)cc1
CCC(=O)N1CCc2cc(S(=O)(=O)NC(C(=O)NCCc3ccc(C)cc3)C(C)C)ccc21 (configuration not stated)
OCCNc1ncnc2oc(-c3ccco3)c(-c3ccco3)c12
O=[N+]([O-])c1ccc(/C=C/c2ccc3cccnc3c2)cc1
Cc1ccc(-c2nc3ccccn3c2Nc2ccc(F)cc2)o1
O=C(Nc1ccc(O)c(-c2nc3ccccc3o2)c1)c1ccc(-c2cccc(Cl)c2)o1
CCc1cccc(NC(=O)CN(C)S(=O)(=O)c2ccc3[nH]c4c(c3c2)CCCC4)c1
COc1cc2nc(C#Cc3nc4cc(OC)c(OC)cc4[nH]3)[nH]c2cc1OC
NC(=O)Nc1ccc(/C=C/c2ccnc3ccccc23)cc1
CCOC(=O)C1CCCN(C(=O)Cn2ncc3c(C)n(Cc4ccc(F)cc4)c(C)c3c2=O)C1 (configuration not stated)
COc1ccc(/C=C/c2ccnc3ccccc23)cc1OC
O=C(Nc1ccc([N+](=O)[O-])cc1)c1cnn2c1NC(=C1CC1)C=C2C(F)F
COc1ccc(-c2nc(CN3CCC(C(=O)NCc4ccccc4)CC3)c(C)o2)cc1OC
Cc1c(CCO)sc[n+]1CC(=O)c1ccc2ccccc2c1
CN(C)c1cccc2ccccc12
O=C(Nc1ccc(Cl)cc1)c1cnn2c1NC(=C1CC1)C=C2C(F)F
O=C(Cn1cc(SCc2ccccc2)c2ccccc21)N1CCCCC1
Cc1ccc(C(=O)Nc2ccc(OCc3cc(=O)n4c5c(sc4n3)CCCC5)cc2)cc1
N#Cc1ccc[n+](CC(=O)c2ccc(O)c(O)c2)c1
Cc1ccc(Nc2c(-c3ccc(C)s3)nc3ccccn23)cc1
COc1ccc(S(=O)(=O)Nc2cccc3cccnc23)c(N)c1
Cc1cccc(-c2nnc(SC(C)C(=O)Nc3ccccc3)n2C)c1 (configuration not stated)
CCn1c(C)c(C)c2cc(C(=O)NCCc3cc(OC)ccc3OC)ccc21
Cc1csc[n+]1CCC1CCCCC1
